Source: PubChem BioAssay AID1159580 (chemical genetic matrix, 2015)
The whole screen tested about 5,500 compounds, of which about 2,000 (36%) were called active. Not shown: some 18% with an inconclusive outcome. Rule as the data show it: active = normalized growth mostly below about 0.91 (no sharp cut-off); inconclusive = no clear call, values can overlap the other calls; inactive = mostly above about 0.92. The list shows a part of the results.

Test: chemical genetic growth profiling, strain panel (AID 1159580);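 also: tested at 20 µM; growth read once vehicle control cultures reached saturation at 30 °C; 1 = growth at the plate median or of vehicle wells; lower values mean less growth of the strain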
Details: growth OD

Measured: normalized growth

CC[C@@]1(O)C(=O)OCc2c1cc1n(c2=O)Cc2cc3cc(O)ccc3nc2-1
active: S. cerevisiae deletion strains, locus YML032C, strain rad52, hits give low values 0.407 | S. cerevisiae deletion strains, locus YNL250W, strain rad50, hits give low values 0.429
inactive: S. cerevisiae deletion strains, locus YKL068W, hits give low values 0.996 | S. cerevisiae deletion strains, locus YKL085W, strain MDH1 (second series), hits give low values 1.01 | S. cerevisiae deletion strains, locus YKL085W, strain MDH1, hits give low values 1.01 | S. cerevisiae deletion strains, locus YKL160W, strain elf1, hits give low values 1.02 | S. cerevisiae deletion strains, locus YKL190W, strain CNB1, hits give low values 1.02 | S. cerevisiae deletion strains, locus YKR001C, strain vps1, hits give low values 1 | S. cerevisiae deletion strains, locus YKR026C, strain gcn3, hits give low values 0.997 | S. cerevisiae deletion strains, locus YKR091W, strain srl3, hits give low values 1.01 | S. cerevisiae deletion strains, locus YLL001W, strain dnm1, hits give low values 1 | S. cerevisiae deletion strains, locus YLL026W, hits give low values 1.02 | S. cerevisiae deletion strains, locus YLL041C, strain sdh2, hits give low values 1.02 | S. cerevisiae deletion strains, locus YLR027C, strain aat2, hits give low values 1 | S. cerevisiae deletion strains, locus YLR039C, strain RIC1, hits give low values 1.03 | S. cerevisiae deletion strains, locus YLR058C, strain SHM2, hits give low values 1.02 | S. cerevisiae deletion strains, locus YLR102C, strain apc9, hits give low values 0.992 | S. cerevisiae deletion strains, locus YLR113W, strain HOG1, hits give low values 0.942 | S. cerevisiae deletion strains, locus YLR221C, strain rsa3, hits give low values 0.966 | S. cerevisiae deletion strains, locus YLR258W, strain gsy2, hits give low values 1.03 | S. cerevisiae deletion strains, locus YLR262C, strain YPT6 (second series), hits give low values 0.984 | S. cerevisiae deletion strains, locus YLR262C, strain YPT6, hits give low values 1.04 | S. cerevisiae deletion strains, locus YLR268W, strain sec22, hits give low values 0.96 | S. cerevisiae deletion strains, locus YLR320W, strain mms22, hits give low values 0.884 | S. cerevisiae deletion strains, locus YLR330W, strain CHS5, hits give low values 1.02 | S. cerevisiae deletion strains, locus YLR342W, strain FKS1 (second series), hits give low values 0.995 | S. cerevisiae deletion strains, locus YLR342W, strain FKS1, hits give low values 1.01 | S. cerevisiae deletion strains, locus YLR357W, strain rsc2, hits give low values 1.03 | S. cerevisiae deletion strains, locus YLR370C, strain arc18, hits give low values 1.01 | S. cerevisiae deletion strains, locus YLR371W, strain rom2, hits give low values 0.994 | S. cerevisiae deletion strains, locus YLR384C, strain iki3, hits give low values 1.02 | S. cerevisiae deletion strains, locus YLR418C, strain cdc73, hits give low values 1.02 | S. cerevisiae deletion strains, locus YML016C, strain PPZ1, hits give low values 1.02 | S. cerevisiae deletion strains, locus YML120C, strain ndi1, hits give low values 0.995 | S. cerevisiae deletion strains, locus YML124C, strain tub3, hits give low values 0.983 | S. cerevisiae deletion strains, locus YMR058W, strain fet3, hits give low values 1.01 | S. cerevisiae deletion strains, locus YMR078C, strain ctf18, hits give low values 0.947 | S. cerevisiae deletion strains, locus YMR125W, strain sto1, hits give low values 1.03 | S. cerevisiae deletion strains, locus YMR129W, hits give low values 1.02 | S. cerevisiae deletion strains, locus YMR205C, strain PFK2, hits give low values 0.98 | S. cerevisiae deletion strains, locus YMR223W, strain ubp8, hits give low values 0.981 | S. cerevisiae deletion strains, locus YMR231W, strain pep5, hits give low values 1 | S. cerevisiae deletion strains, locus YMR263W, strain SAP30, hits give low values 1.03 | S. cerevisiae deletion strains, locus YMR307W, strain GAS1, hits give low values 1.03 | S. cerevisiae deletion strains, locus YNL067W, strain RPL9B, hits give low values 1.01 | S. cerevisiae deletion strains, locus YNL071W, strain lat1, hits give low values 1.02 | S. cerevisiae deletion strains, locus YNL128W, strain TEP1, hits give low values 1.02 | S. cerevisiae deletion strains, locus YNL183C, strain NPR1, hits give low values 0.91 | S. cerevisiae deletion strains, locus YNL209W, strain ssb2, hits give low values 1.03 | S. cerevisiae deletion strains, locus YNL233W, strain BNI4, hits give low values 1.01 | S. cerevisiae deletion strains, locus YNL248C, strain rpa49, hits give low values 1.03 | S. cerevisiae deletion strains, locus YNL271C, strain bni1, hits give low values 0.991 | S. cerevisiae deletion strains, locus YNL298W, strain CLA4, hits give low values 0.992 | S. cerevisiae deletion strains, locus YNL307C, strain MCK1, hits give low values 0.979 | S. cerevisiae deletion strains, locus YNL322C, strain KRE1 (second series), hits give low values 1.06 | S. cerevisiae deletion strains, locus YNL322C, strain KRE1, hits give low values 1.01 | S. cerevisiae deletion strains, locus YNR049C, strain mso1, hits give low values 1 | S. cerevisiae deletion strains, locus YNR052C, strain pop2, hits give low values 0.997 | S. cerevisiae deletion strains, locus YOL012C, strain htz1 0.802 | S. cerevisiae deletion strains, locus YOL147C, strain pex11, hits give low values 0.983 | S. cerevisiae deletion strains, locus YOR001W, strain rrp6, hits give low values 0.967 | S. cerevisiae deletion strains, locus YOR061W, strain CKA2, hits give low values 1.02 | S. cerevisiae deletion strains, locus YOR069W, strain VPS5, hits give low values 1.02 | S. cerevisiae deletion strains, locus YOR070C, strain gyp1, hits give low values 1.01 | S. cerevisiae deletion strains, locus YOR080W, strain dia2, hits give low values 1.01 | S. cerevisiae deletion strains, locus YOR083W, strain WHI5, hits give low values 1 | S. cerevisiae deletion strains, locus YOR106W, strain vam3, hits give low values 1.03 | S. cerevisiae deletion strains, locus YOR136W, strain idh2, hits give low values 0.971 | S. cerevisiae deletion strains, locus YOR144C, strain elg1, hits give low values 0.988 | S. cerevisiae deletion strains, locus YOR184W, strain ser1, hits give low values 0.972 | S. cerevisiae deletion strains, locus YOR231W, strain MKK1, hits give low values 0.951 | S. cerevisiae deletion strains, locus YOR265W, strain rbl2, hits give low values 0.984 | S. cerevisiae deletion strains, locus YOR270C, strain vph1, hits give low values 1.03 | S. cerevisiae deletion strains, locus YOR290C, strain snf2, hits give low values 1.03 | S. cerevisiae deletion strains, locus YOR316C, strain cot1, hits give low values 0.987 | S. cerevisiae deletion strains, locus YPL051W, strain arl3, hits give low values 1 | S. cerevisiae deletion strains, locus YPL055C, strain LGE1, hits give low values 1.02 | S. cerevisiae deletion strains, locus YPL078C, strain atp4, hits give low values 1.04 | S. cerevisiae deletion strains, locus YPL106C, strain sse1, hits give low values 1.06 | S. cerevisiae deletion strains, locus YPL240C, strain hsp82, hits give low values 1.01 | S. cerevisiae deletion strains, locus YPL241C, strain CIN2, hits give low values 1.01 | S. cerevisiae deletion strains, locus YPL256C, strain CLN2, hits give low values 0.945 | S. cerevisiae deletion strains, locus YPR119W, strain clb2, hits give low values 0.982 | S. cerevisiae deletion strains, locus YPR141C, strain kar3, hits give low values 0.999 | S. cerevisiae deletion strains, locus YPR163C, strain tif3, hits give low values 0.991 | S. cerevisiae deletion strains, locus YPR167C, strain met16, hits give low values 0.987 | S. cerevisiae deletion strains, strain wtn01, hits give low values 0.97 | S. cerevisiae strains, strain wild type, hits give low values 1.02
